Measured values published in PubChem BioAssay (EPA / NIEHS).
Records with an inconclusive call do not appear. Calls of active or inactive are those of the source. The calls were made as follows, unless noted: active = hit-call score of the fitted dose curve at least 0.9, where 1 is the maximum; inactive = score below 0.9.

Columns and labels:
[1] = CEETOX_H295R_11DCORT: CeeTox H295R High-throughput Steroidogenesis Assay for 11-Deoxycortisol (11DCORT) (AID 2283432); settings: actives raise or lower the signal;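 as to AC50: 11-deoxycortisol secreted into the medium measured by LC-MS/MS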
Outline: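 Adrenal carcinoma line H295R, run per OECD 456 with minor changes, was forskolin-stimulated (10 uM, 48 h) before a 48 h chemical exposure at 0.1% DMSO. Secreted 11-deoxycortisol was quantified by HPLC-MS/MS.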

[2] = CEETOX_H295R_OHPREG: CeeTox H295R High-throughput Steroidogenesis Assay for OH-Pregnenolone (OHPREG) (AID 2283434); settings: actives raise or lower the signal
Outline: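 H295R cells pre-stimulated 48 h with 10 uM forskolin, then exposed 48 h to chemical in 0.1% DMSO. 17alpha-hydroxypregnenolone in medium quantified by MTBE extraction and HPLC-MS/MS; bidirectional fit versus DMSO, viability checked by MTT.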

[3] = CEETOX_H295R_OHPROG: CeeTox H295R High-throughput Steroidogenesis Assay for OH-Progesterone (OHPROG) (AID 2283435); settings: actives raise or lower the signal;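 as to AC50: human adrenal H295R cells primed 48 h with 10 µM forskolin; 17alpha-hydroxyprogesterone secreted into medium measured by HPLC-MS/MS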
Outline: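 H295R, 10 uM forskolin prestim 48 h; cmpd in 0.1% DMSO 48 h; medium MTBE-extracted, HPLC-MS/MS for OH-progesterone; 7-pt std curve; bidirectional fit vs DMSO; MTT viability, chemicals diluted until viability >/=70%.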

[4] = CEETOX_H295R_ANDR: CeeTox H295R High-throughput Steroidogenesis Assay for Androstenedione (ANDR) (AID 2283436); settings: actives raise or lower the signal
Outline: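 H295R cells, following OECD 456 with minor changes, exposed to chemicals for 48 h. Androstenedione in the medium was quantified by HPLC-MS/MS after MTBE extraction. Fitting was bidirectional versus DMSO; chemicals were diluted until MTT viability was ≥70%.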

[5] = CEETOX_H295R_CORTIC: CeeTox H295R High-throughput Steroidogenesis Assay for Corticosterone (CORTIC) (AID 2283437); settings: actives raise or lower the signal;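 also: corticosterone secreted into medium quantified by mass spectrometry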;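 as to AC50: human H295R adrenal cells prestimulated with forskolin before chemical exposure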
Outline: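 H295R adrenal cells prestimulated 48 hours with 10 uM forskolin, then exposed 48 hours to chemical in 0.1% DMSO. Corticosterone in medium measured by HPLC-MS/MS after MTBE extraction; MTT viability in the same wells; bidirectional fit versus DMSO.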

[6] = CEETOX_H295R_CORTISOL: CeeTox H295R High-throughput Steroidogenesis Assay for Cortisol (AID 2283438); settings: actives raise or lower the signal;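 also: cortisol secreted into medium quantified by LC-MS/MS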
Outline: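 Forskolin 10 uM 48 h prestim → test cmpd in DMSO (0.1% final) 48 h → medium MTBE-extracted → LC-MS/MS cortisol vs 7-pt std curve. Gain/loss of signal fitted vs DMSO. MTT viability in same wells.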

[7] = CEETOX_H295R_DOC: CeeTox H295R High-throughput Steroidogenesis Assay for DOC (AID 2283439); settings: actives raise or lower the signal
Outline: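 Readout: 11-deoxycorticosterone in culture medium by reverse-phase C18 HPLC with ESI+ tandem MS after MTBE extraction. Cells: H295R, forskolin-primed (10 uM, 48 h), chemical-treated 48 h; DMSO 0.1% final. Activity fitted bidirectionally versus DMSO.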

[8] = CEETOX_H295R_PROG: CeeTox H295R High-throughput Steroidogenesis Assay for Progesterone (PROG) (AID 2283442); settings: actives raise or lower the signal;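 as to AC50: human H295R adrenal cells primed with 10 µM forskolin before dosing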
Outline: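 Progesterone read-out: HPLC-MS/MS on MTBE extracts of conditioned medium after 48 h chemical exposure of forskolin-primed (10 uM, 48 h) H295R cells. Gain or loss of signal was fitted relative to DMSO baseline.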

[9] = target: Estrogen receptor (Homo sapiens) (UniProt P03372); experiment: OT_ERa_GFPERaERE_0480: Odyssey Thera (OT) 8-hour HeLa Transcription Induction Assay for Estrogen Receptor (AID 2283381)
Outline: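 Fluorescent reporter signal, imaged by microscopy and scored with image-analysis algorithms, was taken 8 h after chemical dosing of HeLa cells; activity was fitted upward relative to DMSO.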

[10] = target: Estrogen receptor (Homo sapiens) (UniProt P03372); experiment: OT_ERa_GFPERaERE_0120: Odyssey Thera (OT) 2-hour HeLa Transcription Induction Assay for Estrogen Receptor (AID 2283382; active = hit-call score of the fitted dose curve at least 0.9, where 1 is the maximum)
Outline: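 HeLa, 384-well, 2 h chemical exposure; GFP reporter induction (ERE), fluorescence microscopy; high content image analysis; positive fitting direction vs DMSO.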

[11] = target: Retinoic acid receptor RXR-alpha (Homo sapiens) (UniProt P19793); experiment: OT_NURR1_NURR1RXRa_0480: Odyssey Thera (OT) 8-hour HEK293T Protein Complementation Assay for Nurr1/retinoid X receptor (RXR) (AID 2283385; active = hit-call score of the fitted dose curve at least 0.9, where 1 is the maximum)
Outline: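 8 h compound exposure, HEK293T; Nurr1/RXRα fragment complementation; fluorescence intensity; positive fitting direction vs DMSO baseline.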

[12] = target: Retinoic acid receptor RXR-alpha (Homo sapiens) (UniProt P19793); experiment: OT_NURR1_NURR1RXRa_1440: Odyssey Thera (OT) 24-hour HEK293T Protein Complementation Assay for Nurr1/retinoid X receptor (RXR) (AID 2283386; active = hit-call score of the fitted dose curve at least 0.9, where 1 is the maximum)
Outline: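 Interaction of Nurr1 with RXRα brings fused reporter fragments together in human HEK293T cells, restoring a functional reporter. Fluorescence intensity is measured 24 h after chemical treatment, and values are analysed in the positive direction against DMSO.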

[13] = target: Peroxisome proliferator-activated receptor gamma (Homo sapiens) (UniProt P37231); experiment: OT_PPARg_PPARgSRC1_0480: Odyssey Thera (OT) 8-hour Protein-Complementation Assay for Peroxisome Proliferator-activated Receptor Gamma / SRC-1 Co-activator (AID 2283387; active = hit-call score of the fitted dose curve at least 0.9, where 1 is the maximum;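 also: nuclear to cytoplasmic split Venus YFP fluorescence ratio reporting PPARg SRC-1 interaction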)
Outline: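 Protein-fragment complementation in HEK293T: Venus YFP halves (residues 1-158, 159-239, mutated to IFP1/IFP2) fused to PPARg/SRC-1. 8 h exposure; N/C ratio at 488 nm; DMSO negative control.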

[14] = target: Peroxisome proliferator-activated receptor gamma (Homo sapiens) (UniProt P37231); experiment: OT_PPARg_PPARgSRC1_1440: Odyssey Thera (OT) 24-hour Protein-Complementation Assay for Peroxisome Proliferator-activated Receptor Gamma/ SRC-1 Co-activator (AID 2283388; active = hit-call score of the fitted dose curve at least 0.9, where 1 is the maximum;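 also: nuclear to cytoplasmic ratio of reconstituted Venus YFP fluorescence in fixed imaged cells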)
Outline: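 Readout: nuclear-to-cytoplasmic 488 nm fluorescence ratio, ≥350 cells per image, 8 images per well, after 24 h compound exposure of HEK293T expressing PPARg/SRC-1 split-YFP fusions. Activity fitted in positive direction against DMSO.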

[15] = CEETOX_H295R_ESTRADIOL: CeeTox H295R High-throughput Steroidogenesis Assay for Estradiol (AID 2283440); settings: actives raise or lower the signal;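 also: estradiol secreted into medium quantified by LC-MS/MS after dansyl derivatisation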
Outline: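 H295R, 48 h forskolin (10 uM) prestim → 48 h compound, 0.1% DMSO final. Estradiol in medium: MTBE extraction, dansyl chloride derivatization, LC-MS/MS. Fit bidirectional vs DMSO baseline; MTT viability in same wells.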

[16] = CEETOX_H295R_ESTRONE: CeeTox H295R High-throughput Steroidogenesis Assay for Estrone (AID 2283441); settings: actives raise or lower the signal;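 also: estrone secreted into medium measured by LC-MS/MS after dansyl derivatization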;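 as to AC50: human adrenal H295R cells prestimulated with forskolin for two days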
Outline: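 H295R cells prestimulated 48 h with 10 uM forskolin, then exposed 48 h to chemicals in 0.1% DMSO final; estrone in medium extracted with MTBE, dansyl-derivatized, quantified by HPLC-MS/MS; bidirectional fitting versus DMSO, viability by MTT.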

Retinoic acid receptor RXR-alpha (Homo sapiens), sequence (P19793 whole entry, looked up, the tested form may be a part): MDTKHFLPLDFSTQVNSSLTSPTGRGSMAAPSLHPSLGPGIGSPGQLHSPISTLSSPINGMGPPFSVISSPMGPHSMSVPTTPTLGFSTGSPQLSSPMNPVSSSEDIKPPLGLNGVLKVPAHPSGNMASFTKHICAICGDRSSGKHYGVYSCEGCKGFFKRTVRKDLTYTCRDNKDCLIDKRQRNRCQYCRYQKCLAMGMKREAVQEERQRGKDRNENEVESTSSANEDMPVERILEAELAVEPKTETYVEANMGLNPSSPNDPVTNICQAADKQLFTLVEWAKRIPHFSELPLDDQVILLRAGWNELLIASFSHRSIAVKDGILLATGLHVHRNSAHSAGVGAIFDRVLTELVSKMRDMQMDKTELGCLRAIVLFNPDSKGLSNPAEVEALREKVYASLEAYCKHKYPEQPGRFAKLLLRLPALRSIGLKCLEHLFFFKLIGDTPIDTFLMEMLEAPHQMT
Estrogen receptor (Homo sapiens), sequence (P03372 whole entry, looked up): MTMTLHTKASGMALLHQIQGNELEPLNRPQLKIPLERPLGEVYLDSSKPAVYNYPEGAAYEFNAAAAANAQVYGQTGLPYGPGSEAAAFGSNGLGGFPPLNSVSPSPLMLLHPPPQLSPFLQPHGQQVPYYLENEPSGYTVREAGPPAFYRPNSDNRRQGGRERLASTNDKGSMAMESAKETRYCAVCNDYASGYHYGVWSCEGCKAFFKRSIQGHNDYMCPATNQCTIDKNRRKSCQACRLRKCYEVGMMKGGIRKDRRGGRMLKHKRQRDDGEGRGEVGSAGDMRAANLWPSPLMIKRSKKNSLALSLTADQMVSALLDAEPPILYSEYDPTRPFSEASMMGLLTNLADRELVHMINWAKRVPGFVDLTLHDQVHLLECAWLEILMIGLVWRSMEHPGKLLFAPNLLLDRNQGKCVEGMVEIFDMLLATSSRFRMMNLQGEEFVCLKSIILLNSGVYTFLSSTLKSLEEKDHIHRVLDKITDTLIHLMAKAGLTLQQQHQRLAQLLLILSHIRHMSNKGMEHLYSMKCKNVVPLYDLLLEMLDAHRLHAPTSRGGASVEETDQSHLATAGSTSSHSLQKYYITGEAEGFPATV
Peroxisome proliferator-activated receptor gamma (Homo sapiens), sequence (P37231 whole entry, looked up, the tested form may be a part): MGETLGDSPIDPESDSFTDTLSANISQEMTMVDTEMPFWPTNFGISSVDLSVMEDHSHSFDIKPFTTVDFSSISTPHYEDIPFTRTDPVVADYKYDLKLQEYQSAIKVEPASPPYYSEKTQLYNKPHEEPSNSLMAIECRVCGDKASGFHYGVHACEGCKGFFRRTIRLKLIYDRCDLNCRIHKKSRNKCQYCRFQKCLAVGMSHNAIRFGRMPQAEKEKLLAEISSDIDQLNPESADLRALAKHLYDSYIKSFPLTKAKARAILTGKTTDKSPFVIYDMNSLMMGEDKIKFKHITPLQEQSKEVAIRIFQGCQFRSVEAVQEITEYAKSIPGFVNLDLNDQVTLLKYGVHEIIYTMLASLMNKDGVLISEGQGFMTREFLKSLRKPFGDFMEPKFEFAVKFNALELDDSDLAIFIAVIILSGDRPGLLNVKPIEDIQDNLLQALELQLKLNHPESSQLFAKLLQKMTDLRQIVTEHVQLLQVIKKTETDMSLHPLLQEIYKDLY

CCn1c2ccccc2c2ccccc21
AC50 [1]: 50 µM (active) | outcome [2]: inactive | AC50 [3]: 50 µM (active) | AC50 [4]: 50 µM (active) | outcome [5]: inactive | outcome [6]: inactive | outcome [7]: inactive | outcome [8]: inactive

CCCCOC(=O)[C@H](C)O
outcome [9]: inactive | outcome [10]: inactive | outcome [11]: inactive | outcome [12]: inactive | outcome [13]: inactive | outcome [14]: inactive

CSc1ccc(O)cc1C
outcome [1]: inactive | outcome [2]: inactive | outcome [3]: inactive | AC50 [4]: 78 µM (active) | AC50 [5]: 37.6 µM (active) | outcome [6]: inactive | outcome [7]: inactive | AC50 [15]: 28.2 µM (active) | AC50 [16]: 26.7 µM (active) | outcome [8]: inactive

O=C1c2ccccc2C(=O)c2c(Cl)cccc21
outcome [1]: inactive | outcome [2]: inactive | outcome [3]: inactive | outcome [4]: inactive | outcome [5]: inactive | outcome [6]: inactive | outcome [7]: inactive | outcome [15]: inactive | outcome [16]: inactive | outcome [8]: inactive

Nc1cccnc1N
outcome [1]: inactive | outcome [2]: inactive | outcome [3]: inactive | outcome [5]: inactive | outcome [6]: inactive | outcome [7]: inactive | outcome [8]: inactive

Oc1ccc2c(c1)CCC2
outcome [1]: inactive | outcome [4]: inactive | outcome [5]: inactive | outcome [6]: inactive | outcome [7]: inactive | AC50 [15]: 39.1 µM (active) | outcome [16]: inactive

CCCCCCCCn1sc(Cl)c(Cl)c1=O
outcome [9]: inactive | outcome [10]: inactive | outcome [11]: inactive | outcome [12]: inactive

CCN(CC)c1ccc(C=O)cc1
outcome [1]: inactive | outcome [2]: inactive | outcome [3]: inactive | outcome [4]: inactive | outcome [5]: inactive | outcome [6]: inactive | AC50 [7]: 59.2 µM (active) | outcome [15]: inactive | outcome [16]: inactive | outcome [8]: inactive

CN1CN(C)CN(C)C1
outcome [1]: inactive | outcome [2]: inactive | outcome [3]: inactive | outcome [5]: inactive | outcome [6]: inactive | outcome [7]: inactive | outcome [15]: inactive | outcome [16]: inactive | outcome [8]: inactive

OCCC(O)CO (configuration not stated)
outcome [1]: inactive | outcome [2]: inactive | outcome [3]: inactive | outcome [5]: inactive | outcome [6]: inactive | outcome [7]: inactive | outcome [8]: inactive

O=c1[nH]cccc1O
AC50 [1]: 8.85 µM (active) | AC50 [2]: 6.71 µM (active) | AC50 [3]: 8.78 µM (active) | outcome [5]: inactive | outcome [6]: inactive | AC50 [7]: 5.07 µM (active) | outcome [15]: inactive | outcome [16]: inactive | outcome [8]: inactive

CCOCOCC
outcome [1]: inactive | outcome [2]: inactive | outcome [3]: inactive | outcome [4]: inactive | outcome [5]: inactive | outcome [6]: inactive | outcome [7]: inactive | outcome [15]: inactive | outcome [16]: inactive | outcome [8]: inactive

Cc1cc(O)c(C(C)(C)C)cc1C(C)(C)C
outcome [1]: inactive | outcome [2]: inactive | outcome [3]: inactive | outcome [4]: inactive | outcome [5]: inactive | outcome [6]: inactive | outcome [7]: inactive | outcome [15]: inactive | outcome [16]: inactive | AC50 [8]: 2.64 µM (active)
